# Measured values as given in the supplement of paper PMC6607015.
# Structures can show the parent of a compound that is named as a salt.
# Legend:
# Settings in all cases: compound concentration in added solution (µM; 5 µl added to 20 µl cells): 10; 18 h
# A431 [1] = assay: LBPA endosome anti-LBPA integrated intensity (sum per cell), Z-score; higher = more LBPA staining
# Procedure, shortened: (§1)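 Per-cell integrated LBPA or filipin intensity, whole-cell or within LBPA endosomes, is expressed as Z-scores normalised in AcuityXpress. HeLa MZ or A431 cells, 3,500 per well in 20 µl, sat on 5 µl of 10 µM compound solution in duplicate 384-well imaging plates for 18 h. They were then fixed in 4% PFA, stained, imaged in four 20× fields per well and segmented using MetaXpress.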
# HeLa MZ [2] = assay: as above
# Procedure, shortened: as §1
# A431 [3] = assay: whole-cell filipin (free cholesterol) integrated intensity, Z-score; higher = more cholesterol staining
# Procedure, shortened: as §1
# HeLa MZ [4] = assay: as above
# Procedure, shortened: as §1
# A431 [5] = assay: filipin (cholesterol) integrated intensity within LBPA endosomes, Z-score; higher = more cholesterol in LBPA endosomes
# Procedure, shortened: as §1
# HeLa MZ [6] = assay: as above
# Procedure, shortened: as §1
SMILES,LBPA endosome anti-LBPA integrated intensity (z-score) (A431 [1]),LBPA endosome anti-LBPA integrated intensity (z-score) (HeLa MZ [2]),whole-cell filipin (z-score) (A431 [3]),whole-cell filipin (z-score) (HeLa MZ [4]),filipin (z-score) (A431 [5]),filipin (z-score) (HeLa MZ [6])
NCc1ccc(S(N)(=O)=O)cc1 [Mafenide hydrochloride],-0.472,-0.546,-0.682,-0.536,-0.471,-0.44
CC[N+](C)(CC)CCOC(=O)C1c2ccccc2Oc2ccccc21 [Methantheline bromide],-0.356,-0.164,-0.155,-0.214,-0.359,-0.379
CCCCc1cc2ccccc2c(OCCN(C)C)n1 [Dimethisoquin hydrochloride],2.89,2.04,2.32,0.247,2.27,0.845
CC(C)(C)C(=O)OCOC(=O)[C@@H]1N2C(=O)[C@@H](/N=C/N3CCCCCC3)[C@H]2SC1(C)C [Pivmecillinam hydrochloride],-0.535,-0.482,-0.185,-0.0756,-0.424,-0.445
CCN(CC)CCOC(=O)C1(C2CCCCC2)CCCCC1 [Dicyclomine hydrochloride],-0.0951,0.203,0.137,-0.144,0.0207,0.0362
CCN(CC)C(=O)/C(C#N)=C/c1cc(O)c(O)c([N+](=O)[O-])c1 [Entacapone],-0.554,-0.84,-0.719,0.0172,-0.479,-0.52
CCN(CC)CCN[C@@H](C(=O)OCCC(C)C)c1ccccc1 [Camylofine chlorhydrate],-0.334,0.886,-0.446,-0.605,-0.28,0.0537
Clc1cc(Cl)c(OCC#CI)cc1Cl [Haloprogin],-0.472,-1.16,-0.945,-0.949,-0.529,-0.714
CCN(CC)CCNC(=O)c1cc(Br)c(N)cc1OC [Bromopride],-0.305,0.899,-0.269,0.199,-0.333,0.158
Cc1cccc(C)c1NC(=O)CN1CCN(CCCC(c2ccc(F)cc2)c2ccc(F)cc2)CC1 [Lidoflazine],3.2,1.66,1.3,0.566,2.57,2.52
c1ccc(CN(CC2=NCCN2)c2ccccc2)cc1 [Antazoline hydrochloride],-0.107,0.686,-0.0849,0.249,-0.0343,0.301
COc1cc(C(=O)OCCCN2CCCN(CCCOC(=O)c3cc(OC)c(OC)c(OC)c3)CC2)cc(OC)c1OC [Dilazep dihydrochloride],3.35,1.34,3.19,3.53,3.75,4.35
CC1=Nc2ccc(Cl)cc2S(=O)(=O)N1 [Diazoxide],-0.529,-1.17,-0.801,-0.471,-0.542,-0.481
CC(=O)O[C@]1(C(C)=O)CC[C@H]2[C@@H]3C=C(Cl)C4=CC(=O)[C@@H]5C[C@@H]5[C@]4(C)[C@H]3CC[C@@]21C [Cyproterone acetate],-0.264,0.704,0.568,0.591,0.113,0.108
C[C@@H]1C[C@H]2[C@@H]3CCC4=CC(=O)C=C[C@]4(C)[C@@]3(Cl)[C@@H](O)C[C@]2(C)[C@@]1(OC(=O)c1ccco1)C(=O)CCl [Mometasone furoate],-0.183,0.598,-0.317,1.11,-0.214,0.7
OC(CCN1CCCCC1)(c1ccccc1)c1ccccc1 [Pridinol methanesulfonate salt],-0.0313,0.215,-0.378,-0.508,-0.23,-0.0603
O=C(O)/C=C/c1ccc(Cn2ccnc2)cc1 [Ozagrel hydrochloride],-0.373,0.0325,0.164,0.704,-0.284,-0.0855
CCCNC(=O)NS(=O)(=O)c1ccc(Cl)cc1 [Chlorpropamide],-0.658,-1.65,-0.845,-0.558,-0.591,-0.571
Oc1c(I)cc(Cl)c2cccnc12 [Clioquinol],-0.492,-0.976,-0.314,0.216,-0.526,-0.604

SMILES,LBPA endosome anti-LBPA integrated intensity (z-score) (A431 [1]),LBPA endosome anti-LBPA integrated intensity (z-score) (HeLa MZ [2]),whole-cell filipin (z-score) (A431 [3]),whole-cell filipin (z-score) (HeLa MZ [4]),filipin (z-score) (A431 [5]),filipin (z-score) (HeLa MZ [6])
COC(=O)C1=C(C)NC(C)=C(C(=O)OC(C)C)C1c1cccc2nonc12 (stereo not drawn) [Isradipine],-0.123,0.656,0.258,-0.179,-0.13,-0.161
C[C@H]1[C@H](NC(=O)/C(=N\OC(C)(C)C(=O)O)c2csc(N)n2)C(=O)N1S(=O)(=O)O [Aztreonam],-0.461,-0.629,-0.642,-0.428,-0.521,-0.607
COc1ccc2cc(CCC(C)=O)ccc2c1 [Nabumetone],-0.302,0.891,-0.304,0.488,-0.495,-0.175
CC(=O)NC[C@H]1CN(c2ccc(N3CCOCC3)c(F)c2)C(=O)O1 [Linezolid],-0.619,-0.712,-0.597,-0.713,-0.583,-0.674
CCN1CCCC1CNC(=O)c1cc(S(N)(=O)=O)ccc1OC (stereo not drawn) [Sulpiride],-0.472,-0.315,-0.817,-0.434,-0.518,-0.501
CNCCC(Oc1ccccc1OC)c1ccccc1 (stereo not drawn) [Nisoxetine hydrochloride],-0.0713,0.75,0.38,0.302,-0.0689,-0.0239
Clc1ccc(C(Cn2ccnc2)OCc2ccsc2Cl)c(Cl)c1 (stereo not drawn) [Tioconazole],-0.225,0.542,-0.125,-0.75,-0.053,-0.127
CC(C)NNC(=O)c1ccncc1 [Iproniazide phosphate],-0.439,-0.948,-0.562,-0.228,-0.44,-0.477
Nc1ccc(S(=O)(=O)c2ccc(N)cc2)cc1 [Dapsone],-0.514,-0.767,-0.45,-0.817,-0.55,-0.603
Cc1cc2c(cc1S(N)(=O)=O)S(=O)(=O)CCC2 [Meticrane],-0.412,-0.455,-0.803,-0.699,-0.464,-0.558
CC(CN1c2ccccc2Sc2ccccc21)N(C)C (stereo not drawn) [Promethazine hydrochloride],2.24,1.7,2.37,0.806,2.23,1.73
CN1CCC(=C2c3ccccc3Sc3ccccc32)CC1 [Pimethixene maleate],2.35,1.97,0.776,-0.782,1.82,0.962
CN(C)CC/C=C1/c2ccccc2COc2ccc(CC(=O)O)cc21 [Olopatadine hydrochloride],-0.245,0.672,0.305,0.861,-0.37,-0.275
CNC(C)CCC=C(C)C (stereo not drawn) [Isometheptene mucate],-0.484,-0.292,0.117,-0.234,-0.458,-0.578
Cc1c(N(C)C)c(=O)n(-c2ccccc2)n1C [Amidopyrine],-0.435,-0.447,-0.729,0.0263,-0.495,-0.518
CC1(C)S[C@@H]2[C@H](NC(=O)[C@H](NC(=O)N3CCNC3=O)c3ccccc3)C(=O)N2[C@H]1C(=O)O [Azlocillin sodium salt],-0.496,-0.655,-0.388,-0.517,-0.464,-0.493
Cc1nc2ccccn2c(=O)c1CCN1CCC(C(=O)c2ccc(F)cc2)CC1 [Pirenperone],1.82,2.56,1.36,1.21,1.54,2.01
CC1=C(C(=O)O)N2C(=O)[C@@H](NC(=O)[C@H](N)c3ccc(O)cc3)[C@H]2SC1 [Cefadroxil],-0.651,-1.02,-0.697,-0.675,-0.507,-0.626
Cc1c(Cl)cccc1Nc1ccccc1C(=O)O [Tolfenamic acid],-0.417,-0.76,-0.809,-0.604,-0.464,-0.636
